Assay results taken from PubChem BioAssay (NCATS).
Inconclusive results are not listed. Active and inactive are the calls of the source. The call rests on the fitted dose curve; in most records, active means well fitted cell-killing curve with a large enough effect; inconclusive means small, poorly fitted or top-dose-only effect, or effect the other way; inactive means no such curve, though single readings can be large or run the other way.
Potency means the concentration at half of the fitted maximal effect.

Assay: Quantitative High-Throughput drug screen in 47 multiple myeloma cell lines against the NCATS MIPE library collection: UTMC2_PLB cell viability assay (AID 1919868); further: nearly all actives have a fitted effect of over 55% in size
Details: CellTiter-Glo ATP luminescence, 48 h; viability (% of DMSO control): at 45.8 µM (top of the series)
Excerpt: PI: Beverly A. Mock Ph.D.
Laboratory of Cancer Biology and Genetics,
Center for Cancer Research, National Cancer Institute,
National Institute of Health, Bethesda, Maryland
Drug resistance and disease progression are common in multiple myeloma (MM) patients, underscoring the need for new therapeutic combinations. […] We hypothesized that effective combinations would reduce MYC expression and enhance p16 activity. […] These preclinical data identify potentially useful drug combinations for evaluation in drug-resistant MM and reveal potential mechanisms of combined drug sensitivity.
Described herein is the primary MIPE qHTS used to cherrypick compounds. Validated compounds were then further tested for potential synergistic activiy.
[1] Peat TJ, Gaikwad SM, Dubois W, Gyabaah-Kessie N, Zhang S, Gorjifard S, Phyo Z, Andres M, Hughitt VK, Simpson RM, Miller MA, Girvin AT, Taylor A, Williams D, D'Antonio N, Zhang Y, Rajagopalan A, Flietner E, Wilson K, Zhang X, Shinn P, Klumpp-Thomas C, McKnight C, Itkin Z, Chen L, Kazandijian D, Zhang J, Michalowski AM, Simmons JK, Keats J, Thomas CJ, Mock BA. Drug combinations identified by high-throughput screening promote cell cycle transition and upregulate Smad pathways in myeloma. Cancer Lett. 2023 Aug 1;568:216284. doi: 10.1016/j.canlet.2023.216284. Epub 2023 Jun 24. PMID: 37356470; PMCID: PMC10408729.
SEQUENCE No. (e.g., 1, 2, 3, etc.); […] (e.g., Cells, Incubation, Reagent, etc.); VALUE and DESCRIPTION.
1; Cells; 5 uL; white, solid bottom 1536-well Greiner assay plate.
2; Compounds; 23 nL; Kalypsis pin tool (Wako USA) equipped with a 1536-well pin head to transfer to the assay plates.
3; Incubation; 48 hours; 37C incubation.
4; Reagent;5uL; CellTiter Glo (Promega).
5; Detector; 425V; Luminescence; Viewlux PerkinElmer.
NOTES (numbers refer to Sequence numbers above)
1. The cell-based screening methods employed in this study were like those previously published. Briefly, the corresponding myeloma cell lines were screened in 1,536-well plates with 500 cells, 5-uL per well for inhibition of cell viability (assessed by measuring ATP levels with CellTiterGlo).
2. NCATS MIPE 4.0 library of approved and investigational drugs were added using the Kalypsis pin tool. Wells treated with DMSO only for 100% viability and media only for 0% viability were used as controls.
3. The assay plates were covered and incubated for 48 hours in a 37C, 5% CO2 incubator with controlled humidity.
4. After 48 hours, CellTilter-GloTM luminescent substrate mix (Promega) reagent was added to the assay plate and plates we incubated for 5 min at room temperature.
5. Signal was measured as median relative luminescence units on a ViewLux (PerkinElmer) multiplate reader.
[1] Heske CM, Davis MI, Baumgart JT, Wilson K, Gormally MV, Chen L, Zhang X, Ceribelli M, Duveau DY, Guha R, Ferrer M, Arnaldez FI, Ji J, Tran HL, Zhang Y, Mendoza A, Helman LJ, Thomas CJ. Matrix Screen Identifies Synergistic Combination of PARP Inhibitors and Nicotinamide Phosphoribosyltransferase (NAMPT) Inhibitors in Ewing Sarcoma. Clin Cancer Res. 2017 Dec 1;23(23):7301-7311. doi: 10.1158/1078-0432.CCR-17-1121. Epub 2017 Sep 12. PMID: 28899971; PMCID: PMC6636827.
For `C[C@]12CC[C@H](O)CC1=CC[C@H]1[C@H]3CCC(=O)[C@@]3(C)CC[C@@H]12`, the Potency was “inactive”. For `CN(C)NC(=O)CCC(=O)O`, the Potency was 37.2 nM (active). In the case of `CC(C)N[C@@H]1CCn2c(=O)[nH]c3cccc(c32)[C@@H]1O`, the Potency is reported as 10500 nM (active). With `CC(=O)Nc1ccc(OC[C@](C)(O)C(=O)Nc2ccc([N+](=O)[O-])c(C(F)(F)F)c2)cc1` the Potency was “inactive”. In the case of `COC1=CC(C)=C[C@@H](C)[C@@H](O)[C@@H](C)CC(C)=CC=C[C@H](OC)[C@H]([C@@H](C)[C@@H](O)[C@H](C)[C@@]2(O)C[C@@H](O)[C@H](C)[C@@H](C(C)C)O2)OC1=O`, the Potency is reported as 1 nM (active). For `CCOP(=O)(OCC)C(C)NC(=O)N(CCCl)N=O` (stereo not given), the Potency was “inactive”. With `CCCCCC[C@H]1C(=O)O[C@H](C)[C@H](NC(=O)c2cccc(NC=O)c2O)C(=O)O[C@@H](C)[C@@H]1OC(=O)CC(C)C` the Potency was 52.6 nM (active). With `CC(C)[C@]12O[C@@H]1[C@@H]1O[C@]13[C@]1(O[C@H]1C[C@@H]1C4=C(CC[C@@]13C)C(=O)OC4)[C@H]2O` the Potency was “inactive”. In the case of `Cc1[nH]nc2ccc(-c3cncc(OC[C@@H](N)Cc4c[nH]c5ccccc45)c3)cc12`, the Potency is reported as 372 nM (active). In the case of `CC1=C(O)C(=O)C=C2C1=CC=C1[C@@]2(C)CC[C@@]2(C)[C@@H]3C[C@](C)(C(=O)O)CC[C@]3(C)CC[C@]12C`, the Potency is reported as 1480 nM (active). With `CC[C@@H]1[C@@H](C)O[C@@](O)([C@@H](C)[C@H](O)[C@H](C)[C@H]2OC(=O)C=CC=C[C@@H](C)[C@@H]([C@@H](C)[C@@H](O)[C@H](C)[C@@]3(O)C[C@H](O[C@H]4C[C@H](O)[C@H](O)[C@H](C)O4)[C@H](CC)[C@@H](C)O3)OC(=O)C=CC=C[C@@H]2C)C[C@H]1O[C@H]1C[C@H](O)[C@H](O)[C@H](C)O1` the Potency was 1050 nM (active). In the case of `Cc1ccccc1-n1c(Cn2ncc3c(N)ncnc32)nc2cccc(C)c2c1=O`, the Potency is reported as 74.3 nM (active). With `NC1CC1c1ccccc1` (stereo not given) the Potency was “inactive”. In the case of `CN1CCN(c2ccc([N+](=O)[O-])c3no[n+]([O-])c23)CC1`, the Potency is reported as 18700 nM (active). In the case of `CC[C@H]1C=CC=CC[C@@H](C)[C@H](O)[C@@](C)(O)C(=O)[C@@H](C)[C@H](O)[C@@H](C)C(=O)[C@@H](C)[C@H](O)[C@@H](C)C=CC(=O)O[C@@H]2[C@@H](C)[C@H](CC1)O[C@]1(CC[C@H](C)[C@H](C[C@@H](C)O)O1)[C@H]2C`, the Potency is reported as 1 nM (active). With `COc1ccc2c(c1)[C@]13CCCCC1C(C2)N(C)CC3` (stereo not given in full) the Potency was “inactive”. In the case of `O=C1CCC[C@@H]2[C@H]3CCCN4CCC[C@@H](CN12)[C@@H]34`, the Potency is reported as “inactive”. In the case of `C[C@@]12OC(=O)[C@]1([C@@H](O)[C@@H]1C=CCCC1)NC(=O)[C@H]2CCCl`, the Potency is reported as 23.5 nM (active). With `Cc1c(C(=O)Nc2cccc(C(F)(F)F)c2)cc(-c2ccccc2)n1CCCN1CCOCC1` the Potency was 5900 nM (active). For `COC1=C[C@@H]2[C@@H]3Cc4ccc(OC)c(O)c4[C@]2(CCN3C)CC1=O`, the Potency was 4690 nM (active). For `CCOC(=O)c1c(C(C#N)=CN)c2ccc(Cl)c(Cl)c2n1C`, the Potency was “inactive”. With `COc1cc2cc(c1Cl)N(C)C(=O)C[C@H](OC(=O)C(C)C)[C@]1(C)O[C@H]1[C@H](C)[C@@H]1C[C@@](O)(NC(=O)O1)[C@H](OC)C=CC=C(C)C2` the Potency was “inactive”. With `C[C@H]1CCCC=CC2C[C@H](O)C[C@@H]2[C@H](O)C=CC(=O)O1` (stereo not given in full) the Potency was “inactive”. With `CC(C)N(CCNC(=O)CN1CCCC1=O)C(C)C` the Potency was “inactive”. For `O=c1[nH]c2ccc(Cl)cc2c(N[C@@H]2CN3CCC2CC3)c1-c1nc2ccccc2[nH]1`, the Potency was 332 nM (active). With `C1=C2CCCN[C@H]2[C@@H]2C[C@H]1[C@@H]1CCCCN1C2` the Potency was “inactive”. In the case of `CCCC[N+]1(C)[C@H]2CC(OC(=O)[C@H](CO)c3ccccc3)C[C@H]1[C@H]1O[C@H]12` (stereo not given in full), the Potency is reported as “inactive”. In the case of `O=C(Nc1ccncc1)C(=O)c1cn(Cc2ccc(Cl)cc2)c2ccccc12`, the Potency is reported as 13.2 nM (active). With `Cc1c(N)nc([C@H](CC(N)=O)NC[C@@H](N)C(N)=O)nc1C(=O)N[C@H](C(=O)N[C@@H](C)[C@H](O)[C@@H](C)C(=O)N[C@@H](C(=O)NCCc1nc(-c2nc(C(=O)NCCC[S+](C)C)cs2)cs1)[C@@H](C)O)C(O[C@H]1O[C@H](CO)[C@H](O)[C@@H](O)[C@@H]1O[C@H]1O[C@H](CO)[C@@H](O)[C@H](OC(N)=O)[C@H]1O)c1cnc[nH]1` (stereo not given in full) the Potency was 209 nM (active). In the case of `O=[N+]([O-])c1ncc[nH]1`, the Potency is reported as “inactive”. In the case of `Cc1ccccc1-n1c(Cn2cnc3c(N)ncnc32)nc2cccc(C)c2c1=O`, the Potency is reported as 66.2 nM (active). For `CC(=O)OCC1=C(C(=O)O)N2C(=O)[C@@H](N)[C@@H]2SC1`, the Potency was “inactive”. With `CC=C(C)C(=O)O[C@H]1C(C)=C2[C@@H]3OC(=O)[C@@](C)(O)[C@@]3(O)[C@@H](OC(=O)CCC)C[C@](C)(OC(C)=O)[C@@H]2[C@@H]1OC(=O)CCCCCCC` the Potency was 743 nM (active). With `CCN1CCN(C(=O)Cc2ccc(Nc3ncc(F)c(Nc4ccc(C(=O)Nc5ccccc5Cl)cc4)n3)cc2)CC1` the Potency was 1320 nM (active). With `C[C@]12CC[C@H]3[C@@H](CCC4=CC(=O)CC[C@@]43C)[C@H]1CC[C@H]2O` the Potency was “inactive”. In the case of `COc1ccc(N(C(=O)Oc2c(C)cccc2C)c2ccnc(Nc3ccc(N4CCN(C)CC4)cc3)n2)c(OC)c1`, the viability (% of DMSO control) is reported as 84% (active). For `CC[C@@]1(O)C(=O)OCc2c1cc1n(c2=O)Cc2cc3ccccc3nc2-1`, the Potency was 16.6 nM (active). In the case of `COCC1(CO)C(=O)C2CCN1CC2` (stereo not given), the Potency is reported as 11800 nM (active). For `O=c1[nH]c2ccccc2n1C1CCN(Cc2ccc(-c3[nH]c4cc5ncnc5cc4nc3-c3ccccc3)cc2)CC1`, the Potency was 13200 nM (active). For `C[C@@H]1CC[C@@]2(OC1)O[C@H]1C[C@H]3[C@@H]4CC=C5C[C@@H](O[C@@H]6O[C@H](CO)[C@@H](O[C@@H]7O[C@@H](C)[C@H](O)[C@@H](O)[C@@H]7O)[C@H](O)[C@@H]6O[C@@H]6O[C@@H](C)[C@H](O)[C@@H](O)[C@@H]6O)CC[C@]5(C)[C@@H]4CC[C@]3(C)[C@@H]1[C@H]2C`, the Potency was 2640 nM (active).
